How the values were obtained:
Experiment in all cases: PBM binding z-score (relative to random genomic background probes); higher = stronger binding; sequences stand for … in GC…GCGATTGACAGCGTAGAATGAAGG
[1] = test system: RARb homodimer (NR concentration 270 nM)
Outline: (§1)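 For binding z-scores, the reference was random background probes on custom Agilent 4×180K protein-binding microarrays. These arrays were incubated 1 h with ligand-free nuclear receptor dimers in PBS pH 7.4, 2% milk, 0.02% Triton X-100, 1 mM DTT, 0.2 mg/mL BSA and 0.4 mg/ml salmon testes DNA. Fluorescence was scanned after antibody detection of each partner (one per run) and regression-normalized.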

[2] = test system: RARg:RXRa (NR concentration 270 nM, RXRa partner concentration 90 nM)
Outline: as §1

[3] = test system: RARg homodimer (NR concentration 270 nM)
Outline: as §1

[4] = test system: RXRa DBDmut IVT, anti-RXR (DBD mutation: RXRa K156A/R161A, NR concentration 90 nM)
Outline: as §1

[5] = test system: RXRa homodimer (NR concentration 180 nM)
Outline: as §1

[6] = test system: THRa:RXRa (NR concentration 90 nM, RXRa partner concentration 90 nM)
Outline: as §1

[7] = test system: THRa homodimer (NR concentration 90 nM)
Outline: as §1

[8] = test system: VDR homodimer (NR concentration 270 nM)
Outline: as §1

Sequence | PBM binding z-score [1] | PBM binding z-score [2] | PBM binding z-score [3] | PBM binding z-score [4] | PBM binding z-score [5] | PBM binding z-score [6] | PBM binding z-score [7] | PBM binding z-score [8]
ACTTACGGGGCAACGAGGTTATAGCACGCGTATA | 1.13 | 1.75 | 1.76 | 1.63 | 1.73 | 2.08 | 0.279 | 1.72
GATACAGGGTCAAGGCCAGAGGACGCGTATTGAT | 3.63 | 5.29 | 4.94 | 2.07 | 5.78 | 3.64 | 1.43 | 2.28
GATACAGGGTTAGCTAGAGGCCAGAGTATGGAAA | 0.99 | 3.12 | 0.756 | -0.477 | 0.857 | 1.23 | -0.252 | 0.162
TCTATTAGTTGATTAGGGCAACAGAAACAGCGGA | 0.664 | 0.691 | 0.686 | 0.926 | 0.691 | 0.607 | 0.289 | 0.253
TAGCCTAGGTCATTGGGTCAGTATAGTACGCATC | 4.17 | 5.16 | 5.23 | 1.87 | 3.63 | 3.25 | 1.84 | 2.21
ATTCAAAGTTCAGGACGAGGTAACGTAAAGCACG | 3.31 | 4.56 | 4.73 | 2.99 | 3.08 | 3.82 | 2.01 | 2.3
CAAACTGGGTCACGAAAGGTCAAAGTCGAATGAC | 5.73 | 7.84 | 8.05 | 2.44 | 8.52 | 5.02 | 1.75 | 3.72
TCTTGTAGATCAAGCAGGTTAAAAAAGCCTGAGT | 0.112 | 0.141 | -0.124 | 0.493 | 0.566 | 0.589 | -0.577 | 0.272
TGAATGAGGTTATACGATCAGGGAACGTTGCAAA | 0.016 | 1.31 | 1.01 | 0.956 | 2.06 | 1.8 | 0.24 | 0.274
ACTAGCAAGCCAAGTTTGGGTCACTCAAACAAAG | 1.51 | 0.717 | 0.562 | -0.45 | 0.557 | 2.09 | 0.807 | -0.115
ACTATTAGTTGACTTAGGGCAGCCGATACGACGC | 0.54 | 0.527 | 0.729 | 0.712 | 0.378 | 0.635 | 0.246 | 0.0585
TCTTGTAGATCAACAGGAGGTTAAGGAAGATCGA | 0.564 | 0.698 | 0.308 | 0.0925 | 0.861 | 0.777 | -0.373 | -0.358
TAGCCTAGGTCATTGAGCCAGTATAGTACGCATC | 2.68 | 3.9 | 4.06 | 1.72 | 2.9 | 2.79 | 0.737 | 1.03
CCGACTGGGGCAAGGTTATCATAACGCACAGCCA | 1.27 | 1.03 | 1.08 | 0.0521 | 1.12 | 1 | 0.224 | 0.128

— the supplement of paper PMC6555819
